Pf Dd2 growth – inhibitors of Plasmodium falciparum Dd2 growth | AID 1347417 | actives 4.3% (n = 120,000) | P. falciparum Dd2 growth, SYBR Green, 72 h | Potency, µM (highest dose often 28.9 µM), for inactives: top-dose activity, negative = inhibition, actives largely listed as inhibitors; active = well fitted inhibition curve with a large enough effect;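 also: plate controls were DMSO vehicle for no effect and reference drug for full effect; nearly all actives have a fitted effect of over 65% in size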
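Infected erythrocytes (Dd2, 0.3% parasitemia, 2.5% hematocrit final) are added to compound in RPMI-1640/Albumax II medium, grown 72 h at 37C in low oxygen, then lysed with saponin/Triton-X containing SYBR Green and read by fluorescence.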
* = called active by the depositor; i = inactive; [ ] = another dose, or the depositor's remark. Many of the other results were omitted from the sample, so hits are more common in it than they were. Potency is read from the fitted curve at half-maximal effect.

SMILES | Pf Dd2 growth
COC(=O)c1cn([C@H]2CO[C@H]3[C@@H]2OC[C@@H]3NCCCc2ccccc2)nn1 | 3.7%[44.1 µM]
C=CCN(Cc1ccccc1OCC)C(=O)CCn1cccc1 | -22.8%
CCOC(=O)c1c(C)[nH]c(C)c1S(=O)(=O)N1CCCC(C(=O)N2CCN(c3cc(C)ccc3C)CC2)C1 (stereo not given) | 1.26µM*
CC(=O)N1CCC(C(=O)NC2CCc3n[nH]c(=O)n3CC2)CC1 (stereo not given) | 77.2%
COc1cccc(CN2CCC3(CC2)CC(c2ccccc2)C(=O)N3C)c1 (stereo not given) | -20.1%
CSc1nccc(-c2ccccc2CO)n1 | -10.5%
COc1ccc(-c2c3c(nc4sc(C(=O)Nc5ccc(Cl)cc5)c(N)c24)CC(C)(C)CC3=O)cc1 | 0.0631µM*
CCc1nc2c(c(-c3ccc(Cl)cc3)n1)CN(CC1CC1)CC2 | 4.47µM*
Cc1ccc(NC(=O)C2CCN(S(=O)(=O)c3cccc4nsnc34)CC2)cc1F | -16.4%
CCN1c2cc(C(=O)NCc3ccc(C(C)C)cc3)ccc2C(=O)N2CCCCCC21 (stereo not given) | 11.2µM*
CCC1(C2CCN(C(=O)CCc3ccccc3)CC2)NC(=O)N(CCc2scnc2C)C1=O (stereo not given) | -15.9%
CCC(C(=O)Nc1cc(F)ccc1F)n1nc(C)c2c(C)n(-c3ccc(C)cc3)nc2c1=O (stereo not given) | 0.5%
C[C@H](N)C(=O)N1CCC(n2nccc2NC(=O)Nc2cccc(F)c2)CC1 | 2.0%
Cc1nc(C)c(C(=O)N2C[C@@H](Oc3cccnc3)C[C@H]2C(=O)NC2CC2)s1 | 11.9%
NC(=O)[C@@H](Cc1c[nH]c2ccccc12)NC(=O)[C@@H]1CN(C(=O)Nc2ccccc2)CCN1C(=O)c1cccs1 | i
CNc1ncc(CN(C)C(=O)CCc2cc3n(n2)CCCNC3)cn1 | -3.9%
O=S(=O)(c1ccccc1)N1CCC(c2noc(C3CC3)n2)C1 (stereo not given) | 11.4%[5.79 µM]
Cc1nc2c(NS(=O)(=O)c3ccc(Cl)cc3)cccn2n1 | -3.3%
COC(=O)CN1C(=O)[C@@H]2C[C@@H](O)CN2C2(CN(CC3CC3)C2)C1=O | 25.5%[44.1 µM]
O=C(CSc1nc2c(oc3ccccc32)c(=O)n1-c1ccccc1F)Nc1ccccc1 | -11.6%
O=C(Cn1c(=O)n(CC2CCC(C(=O)NCCc3ccccc3)CC2)c(=O)c2ccccc21)Nc1cccc(F)c1 (stereo not given) | -1.9%
COc1ccccc1N1CCN(C(=O)c2cn(CC(C)C)c(=O)c3c2c2ccccc2n3C)CC1 | 7.94µM*
CCn1nccc1C(=O)N1CCC2(CC1)NC(=O)N(c1cccc(F)c1)N2 | 24.6%
Cc1cccc(Nc2nc(Nc3cccc(C)c3)nc(N3CCOCC3)n2)c1 | 11.2µM*
O=C(NCc1ccc(F)cc1)C1CCc2nnc(-c3ccc(Cl)cc3Cl)n21 (stereo not given) | 3.16µM*
SMILES | Pf Dd2 growth
CC(Sc1nc(=O)cc(N)n1CCc1ccccc1)C(=O)Nc1ccccc1C#N (stereo not given) | 11.2µM*
C1=C(c2cc(-c3ccncc3)cn3cncc23)CCOC1 | i
Cn1ncc(N2CCC(C(=O)NCc3ccc(OC(F)(F)F)cc3)C2)cc1=O (stereo not given) | -8.4%
CO[C@H]1COCCN(C(=O)c2cc(C)oc2C(F)(F)F)C1 | 12.4%[44.1 µM]
CC(=O)Nc1ccc(S(=O)(=O)N[C@H]2CO[C@H]3[C@@H]2OC[C@H]3OC(=O)Nc2cccc3ccccc23)cc1 | i
O=C(Nc1ccc(Oc2ccccc2)cc1)N[C@H]1CO[C@H]2[C@@H]1OC[C@H]2OC(=O)Nc1cccc2ccccc12 | i
CCC(C)Oc1ccc(CNC(=O)c2cn(CCN)nn2)cc1 (stereo not given) | -18.9%
COC(=O)c1ccc2nc(C[C@@H]3C[C@@H](C(C)C)[C@H](CNC(=O)CN(C)C)C=C3C)[nH]c2c1 | -4.6%
CCCN(CCC)C(=O)C1CCCN(S(=O)(=O)c2cc(Br)cc3c2N(C(=O)CC)CC3)C1 (stereo not given) | -21.2%
CC(=O)N1CCC(N2C[C@@H]3OCC(=O)N[C@@H]3C2)CC1 | 0.5%[44.1 µM]
COCCN1C(=O)CS(=O)(=O)C12CCN(C(=O)CCc1ccccc1OC)CC2 | i
COC(=O)Cc1c(C)c2ccc3c(c2oc1=O)CN(Cc1ccc(C)cc1)CO3 | 11.2µM*
Cc1ccccc1CSc1nc2cc(C(=O)NC3CCCC3)ccc2c(=O)n1Cc1ccccc1 | i
CNC(=O)N1C[C@@H](CN(C)C)[C@H](NS(=O)(=O)c2ccc3c(c2)CCC3)C1 | 20.7%
O=C1CCN(S(=O)(=O)c2ccccc2)CCCN(C(=O)C2(c3ccccc3)CC2)CCN1 | 0.794µM*
CCOC(=O)c1cc(-c2ccc(C)cc2)n(CC(=O)Nc2ccc(OC)c(Cl)c2)c1C | -0.4%
O=C1c2[nH]nc(-c3ccccc3O)c2C(c2ccc(F)cc2)N1CCO (stereo not given) | -9.0%
COc1ccc(Cn2c(C(=O)O)c(CNCc3ccco3)c3ccc(C)cc32)cc1 | i
CCOC(=O)c1cccc(NC(=O)O[C@@H]2CO[C@H]3[C@@H]2OC[C@@H]3n2nnnc2SC2CCCC2)c1 | -21.8%
COc1ccc(N(Cc2cccs2)C(=O)COc2cccc(Cl)c2)cc1 | -8.1%
Cc1cccc(-c2nc(Cn3c(=O)cc(-c4ccccc4)c4c(C)nn(C)c43)c(C)o2)c1 | -12.5%
Cn1ncc(N2CCCC(CC(=O)NCc3cc(F)cc(F)c3)C2)cc1=O (stereo not given) | 21.1%
Cc1ccc(CNS(=O)(=O)c2cc(Br)cc3c2N(C(=O)C2CC2)CC3)cc1 | -1.2%
COCCn1c(C)cnc1CC1CCN(C(=O)CCC2CCCC2)CC1 | i
O=C(CC1CCCC1)NC1CCN(c2cnn(Cc3ccccc3)c(=O)c2)CC1 | i
SMILES | Pf Dd2 growth
Cc1ccc(NC(=O)C2CCCN(c3ncnc4onc(-c5ccc(F)cc5)c34)C2)c(Cl)c1 (stereo not given) | -10.8%
CCCn1c2ccccc2c2cnn(CC(=O)NCCCN3CCCCC3)c(=O)c21 | -19.2%
O=C(C1CCC(CNS(=O)(=O)c2cccs2)CC1)N1CCN(c2ccc(Cl)cc2)CC1 (stereo not given) | 12.6µM*
Cc1ccc(NC(=O)c2cc3c(s2)CN(C2CC2)C3)cc1 | 10µM*
CCc1ccccc1N(C)C(=O)C1CCCN(c2ncnc3c2nc2n3CCCCC2)C1 (stereo not given) | 7.94µM*
COc1ccc(NC(=O)CCC2CCCN(C(=O)c3ncoc3C)C2)c(C)c1 (stereo not given) | 31.2%
Cc1ccc(NC(=O)C2Cc3ccccc3N2C(=O)c2ccccc2)cc1Cl (stereo not given) | 42.8%
O=C(Nc1ccc(F)cc1F)c1cc2ccc3cccnc3c2[nH]1 | 24.8%
CN1CCCCCCN(C(=O)c2ccc3ccccc3n2)[C@H]2CCC[C@H]2C1=O | 6.31µM*
O=C(c1ccccc1F)N1CC(Oc2ccc(F)c(F)c2)C1 | -20.5%
O=C(NC[C@H]1O[C@@H]2C[C@@H](CC(=O)N3CCC(F)(F)C3)O[C@@H]2[C@@H]1O)Nc1ccc(F)cc1 | -0.9%
Cc1cccc(-n2ncc(C(=O)N3CCN(C(=O)c4ccco4)CC3)c2C2CCN(C(=O)OC(C)(C)C)CC2)c1 | i
COc1cc(Cl)c(C)cc1NC(=O)c1cn(CC(C)C)c(=O)c2cc(OC)c(OC)cc12 | -0.3%
COc1ccc2nc(C[C@@H]3C[C@@H](C(C)C)[C@H](CNC(=O)[C@@H]4CCCC[C@@H]4C(=O)O)C=C3C)[nH]c2c1 | -24.3%
CCNC(=O)[C@@H]1C[C@@H](NC(=O)Cn2nccc2C)CN1Cc1ccccn1 | 5.1%
CCOC(=O)c1ccc(N2C(=O)c3n[nH]c(-c4cccs4)c3C2c2cccc(O)c2)cc1 (stereo not given) | -18.4%
O=C(N1CCN(C/C=C/c2ccccc2)CC1)C12CNCC1CNC2 (stereo not given) | -21.9%

Screening data (PubChem)
